The text below walks through data of PubChem BioAssay (NCATS).

A short description of assay [1]: Cell Viability - HUV-EC-C (AID 542).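 Also: cells exposed to compound for 40 hours; % is scaled to controls: 0 for no effect and ±100 for the full control effect; nearly all actives have a fitted effect of over 35% in size.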 In a few lines: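 qHTS cytotoxicity: HUV-EC-C, 1000 cells/well, 5 hr settle, compound 40 hr 37 °C, CellTiter-Glo, luminescence. AC50 via Hill equation.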
A short description of assay [2]: Cell Viability - SH-SY5Y (AID 544).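 Also: cells exposed to compound for 40 hours; 0% = DMSO alone and -100% = 100 µM tamoxifen; nearly all actives have a fitted effect of over 55% in size.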 In a few lines: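 Luminescent ATP read-out (CellTiter-Glo) measures loss of viable SH-SY5Y neuroblastoma cells after 40 hr compound exposure at 37 °C. AC50 values derive from standard Hill modelling of qHTS concentration-response data.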
Assay [3] is described as follows: Cellular Toxicity (caspase-3) SHSY5Y (AID 657). In a few lines:
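Luminescent Caspase-Glo 3/7 read-out, 1 hr room temperature, follows 16 hours of compound treatment of SH-SY5Y cells at 37 °C. Normalization: DMSO basal, 10 uM staurosporine as 100%; AC50 values from Hill-equation concentration-response fits.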

The nature of assay [4]: Cellular Toxicity (caspase-3) SK-N-SH (AID 661).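 Also: 0% = DMSO basal and 100% = 10 µM staurosporine.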 In a few lines:
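Human neuroblastoma SK-N-SH, 1500 cells/well, 5 hr pre-incubation, then compound 16 hr, 37 °C. Caspase-Glo 3/7 reagent, 1 hr RT, luminescence. Norm. to DMSO/10 uM staurosporine; Hill-fit AC50.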

Assay [5] in a line: Cellular Toxicity (caspase-3) H-4-II-E (AID 663).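 Also: 0% = DMSO basal and 100% = 100 µM tamoxifen.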 The settings on record: Potency: caspase-3 activation. In a few lines:
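Rat hepatoma H-4-II-E cells (1500/well) plated 5 hr, then exposed to compound titrations for 16 hr at 37 °C. Caspase-Glo 3/7 luminescence read after 20 min at RT; data normalized to DMSO and 100 uM tamoxifen, AC50 from Hill fits.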

Assay [6] is described as follows: MultiTox-Fluor Cytotoxicity Assay - LYMP1-001 - Dead Cells (AID 946).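 Also: 0% = DMSO and 100% = tetraoctylammonium bromide.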 In a few lines:
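In this qHTS, 15 uM tetraoctylammonium bromide defined 100% and DMSO defined basal activity. Lymphoblastoid cells (LYMP1-001, 2500 per well) received compound for 16 hr at 37 C before a fluorogenic dead-cell substrate readout at 485/520 nm.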

Assay [7] can be described thus: Cell Viability - LYMP1-002 - Assay at 16 hr (AID 948).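 Also: 0% = DMSO alone and full effect = 92 µM tetraoctylammonium bromide.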 In a few lines:
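ATP luminescence (CellTiter-Glo) was measured after 16 hr compound exposure at 37 C of 2500 lymphoblastoid LYMP1-002 cells per well. Concentration-response curves were fitted with the Hill equation to give AC50.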

The nature of assay [8]: MultiTox-Fluor Cytotoxicity Assay - LYMP1-002 - Live Cells (AID 955). Also: % is scaled to controls: 0 for no effect and ±100 for the full control effect. In a few lines: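 Read-out is live-cell protease activity (cell-permeant GF-AFC substrate, fluorescence Ex/Em=405/510), where a decrease indicates acute toxicity. Human lymphoblastoid cells were treated 16 hours at 37 C in a concentration series, and AC50 values came from standard Hill modelling.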
Assay [9] in a line: Cell Viability - LYMP2-013 (AID 970).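 Also: series mostly up to about 92 µM; 0% = DMSO only and full inhibition = tetraoctylammonium bromide control; nearly all actives have a fitted effect of over 55% in size.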 In a few lines:
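qHTS; 2500 lymphoblastoid cells/well; 5 hr 37 C settle; cpd 24 hr 37 C; CellTiter-Glo, 30 min RT; luminescence. AC50 = Hill fit.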

Assay [10] is described as follows: Cell Viability - LYMP2-017 (AID 972). Also: series mostly up to about 92 µM; % is scaled to controls: 0 for no effect and ±100 for the full control effect; nearly all actives have a fitted effect of over 55% in size. In a few lines:
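2500 cells/well, 5 h 37 C; cpd 24 h 37 C in complete medium; CellTiter-Glo, 30 min RT; luminescence (ATP). AC50 via Hill fit, qHTS.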

Assay [11] is described as follows: Cell Viability - LYMP2-007 (AID 979).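 Also: cells exposed to compound for 24 h before reading; 0% = DMSO only and the negative end = 92 µM tetraoctylammonium bromide; nearly all actives have a fitted effect of over 60% in size.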 In a few lines: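 Luminescent ATP signal (CellTiter-Glo) serves as the viability read-out after 24 hr compound treatment of lymphoblastoid cells in complete medium at 37 C. Concentration-response data were fitted to the Hill equation to give AC50 values.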
Assay [12] in a line: Cell Viability - LYMP2-010 (AID 981). Also: % is scaled to controls: 0 for no effect and ±100 for the full control effect; nearly all actives have a fitted effect of over 55% in size. In a few lines:
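Luminescent ATP signal (CellTiter-Glo) served as the viability read-out. Cells of the human lymphoblastoid line were treated with compound over a concentration range for 24 hours at 37 C, and AC50 values came from Hill-equation modeling.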

A short description of assay [13]: Cell Viability - LYMP2-012 (AID 982).
A short description of assay [14]: Cell Viability - LYMP2-018 (AID 985).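 Also: compound exposure lasted 24 hr at 37 °C; plate controls were DMSO only for no effect and tetraoctylammonium bromide at 92 µM for full effect; nearly all actives have a fitted effect of over 50% in size.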 In a few lines:
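Luminescent ATP signal (CellTiter-Glo, read after 30 min at room temperature) reports viable cells after 24 hr compound treatment at 37 C. Concentration-response data were fitted to the standard Hill equation for AC50.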

A short description of assay [15]: Cell Viability - LYMP2-020 (AID 986). In a few lines:
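Luminescent ATP signal (CellTiter-Glo, 30 min at room temperature) is the read-out after 24 h compound treatment of lymphoblastoid cells at 37 C. AC50 values come from Hill-equation fits across concentrations.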

Assay [16] in a line: Cell Viability - LYMP2-022 (AID 987). In a few lines:
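qHTS: human lymphoblastoid cells 2500/well; 5 hr 37 C; cpd added; 24 hr 37 C; CellTiter-Glo, 30 min RT; luminescence. AC50 via Hill fit; tetraoctylammonium bromide positive ctrl.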

Assay [17] can be described thus: Cell Viability - LYMP2-024 (AID 988).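 Also: plate controls were DMSO only for no effect and 92 µM tetraoctylammonium bromide for full effect; nearly all actives have a fitted effect of over 60% in size.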 In a few lines: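 Steps: seed 2500 cells/well, 5 hr 37 C; add compound, 24 hr 37 C; add CellTiter-Glo, 30 min room temperature; read luminescence. AC50 derived by Hill modelling of concentration-dependent ATP loss.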
Assay [18] in a line: qHTS assay for small molecule antagonists of retinoid X receptor alpha signaling (AID 588546).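 Also: cells stimulated with 9-cis-retinoic acid as agonist; % is scaled to controls: 0 for no effect and ±100 for the full control effect.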 The following applies: HEK293T RXRa-UAS-bla, beta-lactamase ratio, antagonist mode; measured here: W530 green channel, cytotoxicity proxy. In a few lines: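 Beta-lactamase reporter inhibition, read as CCF4 fluorescence ratio (ex 405, em 460/530 nm) after 2 h at RT. HEK293T UAS-bla cells, 2500/well, were stimulated with 9-cis-RA at 500 or 100 nM final alongside test compound for 18 h at 37 C.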

Assay [19] in a line: qHTS assay for small molecule agonists of the antioxidant response element (ARE) signaling pathway measured by Nrf2-dependant transcriptional activity - cell viability counter screen (AID 720653; active = well fitted curve in the direction sought with a large enough effect in the repeat runs; an effect the other way counts as inactive or inconclusive; also: % is scaled to controls: 0 for no effect and ±100 for the full control effect). The following applies: ARE-bla HepG2 viability, CellTiter-Glo ATP luminescence, 16 h; max response: stronger effect = lower value. In a few lines: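 ARE-bla HepG2 cells treated with compounds for 16 h at 37C; this counter screen measures viability as intracellular ATP by CellTiter-Glo luminescence after 30 min at room temperature.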

Assay [20] can be described thus: qHTS assay for cell viability of HEK293 cells (AID 743288). Also: % is scaled to controls: 0 for no effect and ±100 for the full control effect; nearly all actives have a fitted effect of over 50% in size. The following applies: ATP luminescence (CellTiter-Glo), 18 h; max response: stronger effect = lower value. In a few lines: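 Total intracellular ATP, measured with a luciferase-coupled reagent, indicates the number of viable HEK293 cells. Exposure to test chemicals lasts 18 h at 37 C in 1,536-well format at 2,000 cells/well.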

“And” between values parts separate entries of the source, which are not always exact repeats. Equal entries are not always repeated. Records with an inconclusive call do not appear. The source made the active and inactive calls. Unless noted, calls follow the shape of the dose curve; as a rule, active = well fitted curve in the direction sought with a large enough effect; inconclusive = small, poorly fitted or top-dose-only effect, or another doubt; inactive = no such curve, though single readings can be large; an effect the other way counts as inactive or inconclusive.

`Cc1ccc([N+](=O)[O-])c(C)c1`: the call in [1], in assay [3] and in assay [4] was inactive. Moreover, the Potency result in [2], in assay [5], in [6], in assay [7], in assay [8] and in assay [9] was “inactive” throughout. For the same compound, the Potency entry in [10], in assay [11], in assay [12], in [13], in [14] and in assay [15] was “inactive” throughout. The Potency result in assay [16] and in [17] was “inactive” in each case. Also, the max response in assay [18] was -2.42% and -7.16%; in assay [19], -3.32% (inactive) and -3.26% (inactive); in assay [20], 0.892% (inactive) and -5.18% (inactive).
On to `O=C(O)c1ccc(O)cc1O`, for which the compound was called inactive in assay [1], in assay [3] and in assay [4]. The Potency entry in [2], in assay [5], in assay [6], in assay [7], in assay [8] and in [9] was “inactive” in each case. The Potency entry in assay [10], in [11], in [12], in assay [13], in [14] and in assay [15] was “inactive” each time. For the same compound, the Potency entry in assay [16] and in assay [17] was “inactive” each time. The max response in assay [18] is -5.6%; in assay [19] it was 4.94% (inactive) and 4% (inactive); in [20] it was -11.1% (inactive) and 9.9% (inactive).
For the compound `CCO`, the result in assay [1], in assay [3] and in assay [4] was inactive. In addition, the Potency result in assay [2], in [5], in assay [6], in assay [7], in [8] and in assay [9] was “inactive” each time. For the same compound, the Potency result in [10], in assay [11], in assay [12], in [13], in [14] and in assay [15] was “inactive” each time. Also, the Potency entry in assay [16] and in assay [17] was “inactive” each time. Also, the max response in assay [18] is -7.92%; in assay [19], 7% (inactive); in assay [20], 8.81% (inactive).
As to `Clc1cc(Cl)c(Cl)c(Cl)c1Cl`, the outcome in assay [1], in assay [3] and in assay [4] was inactive. Moreover, the Potency entry in assay [2], in [5], in [6], in [7], in assay [8] and in assay [9] was “inactive” in each case. The Potency entry in assay [10], in assay [11], in [12], in assay [13], in assay [14] and in assay [15] was “inactive” in each case. The Potency result in assay [16] and in assay [17] was “inactive” in each case. Moreover, the max response in [18] is -5.69% and -1.37%; in assay [19] it was -0.0319% (inactive) and -1.01% (inactive); in assay [20], -16.4% (inactive) and -15.3% (inactive).
Turning to `OCCNCCO`, the compound was classed as inactive in [1], in assay [3] and in assay [4]. In addition, the Potency entry in [2], in assay [5], in assay [6], in assay [7], in assay [8] and in assay [9] was “inactive” throughout. Besides, the Potency entry in assay [10], in assay [11], in [12], in assay [13], in assay [14] and in assay [15] was “inactive” each time. Also, the Potency entry in [16] and in [17] was “inactive” throughout. Further, the max response in [18] is -14.5% and -2.92%; in assay [19], 2.63% (inactive) and -10.1% (inactive); in [20], 2.85% (inactive) and -11.3% (inactive).
